One assay concerns the target PUM1 PUF domain R4-TPG (Homo sapiens, UniProt Q14671 828-1176, N971T;H972P;Q975G). As to the kind of experiment: yeast three-hybrid, YBZ-1, SC-Leu-His + 0.5 mM 3-AT, 4 days. The following applies: tags: N-Gal4 AD-HA kept; label: inside an RPR1-promoter hybrid RNA with tandem MS2 sites; ssRNA. Put shortly: (§1)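 Matching RNA elements and Pumilio-1 PUF domain libraries, randomized at the three base-contacting residues of every repeat, were co-expressed from a centromeric plasmid in strain YBZ-1 (LexA–MS2 coat fusion, HIS3 reporter). The repeat regions were PCR-amplified and Illumina-sequenced from cells grown four days on SC-Leu (input) or SC-Leu-His + 0.5 mM 3-AT (selection). The interaction score is the log change in variant frequency from input to selection. It is computed in log2, with a pseudocount of 1 for absent variants.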
PUM1 PUF domain R1-RCS, sequence (Q14671 828-1176 S863R/R864C/Q867S): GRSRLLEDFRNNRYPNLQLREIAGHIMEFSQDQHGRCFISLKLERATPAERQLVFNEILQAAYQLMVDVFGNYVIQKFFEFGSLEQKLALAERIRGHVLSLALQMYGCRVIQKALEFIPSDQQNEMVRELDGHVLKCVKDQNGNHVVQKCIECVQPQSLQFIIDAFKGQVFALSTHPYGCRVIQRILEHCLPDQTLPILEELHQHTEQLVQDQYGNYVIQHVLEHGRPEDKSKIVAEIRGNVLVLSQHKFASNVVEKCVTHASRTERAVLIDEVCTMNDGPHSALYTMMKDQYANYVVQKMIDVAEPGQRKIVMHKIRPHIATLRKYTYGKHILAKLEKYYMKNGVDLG
PUM1 PUF domain R4-TPG, sequence (Q14671 828-1176 N971T/H972P/Q975G): as the sequence (Q14671 828-1176 S863R/R864C/Q867S) above, with R36S, C37R, S40Q, N144T, H145P, Q148G counted along it
For “GGCUAGAACUAGUGGAUCCCCCGGCGCCCGGCGGCUCGAGCCCGGGUAAGUGUACAUAGUCUGCAUGCCGCCGGGCGCCAUGCCUGCAGGUCGACUCUAGAAAACAUG”, the binding signal is 3.87 log2 enrichment (interaction score).
On the same count and under the same terms, the same measure for “GGCUAGAACUAGUGGAUCCCCCGGCGCCCGGCGGCUCGAGCCCGGGUAAGUGUAAAUAGUCUGCAUGCCGCCGGGCGCCAUGCCUGCAGGUCGACUCUAGAAAACAUG”: 3.31 log2 enrichment (interaction score); for “GGCUAGAACUAGUGGAUCCCCCGGCGCCCGGCGGCUCGAGCCCGGGUAAGUGUAUAUAGUCUGCAUGCCGCCGGGCGCCAUGCCUGCAGGUCGACUCUAGAAAACAUG”: 4.15 log2 enrichment (interaction score).

A further assay addresses PUM1 PUF domain R1-RCS (Homo sapiens, UniProt Q14671 828-1176, S863R;R864C;Q867S). The assay is described as above. The conditions noted are these: tags: N-Gal4 AD-HA kept; label: inside an RPR1-promoter hybrid RNA with tandem MS2 sites; ssRNA. Put shortly: as §1
For the sequence “GGCUAGAACUAGUGGAUCCCCCGGCGCCCGGCGGCUCGAGCCCGGGUAAGUGUAAAUUGUCUGCAUGCCGCCGGGCGCCAUGCCUGCAGGUCGACUCUAGAAAACAUG”, the binding signal was 3.23 log2 enrichment (interaction score).
On to “GGCUAGAACUAGUGGAUCCCCCGGCGCCCGGCGGCUCGAGCCCGGGUAAGUGUAAAUCGUCUGCAUGCCGCCGGGCGCCAUGCCUGCAGGUCGACUCUAGAAAACAUG”, for which the binding signal is 3.49 log2 enrichment (interaction score).
With “GGCUAGAACUAGUGGAUCCCCCGGCGCCCGGCGGCUCGAGCCCGGGUAAGUGUAAAUGGUCUGCAUGCCGCCGGGCGCCAUGCCUGCAGGUCGACUCUAGAAAACAUG”, the binding signal is 1.75 log2 enrichment (interaction score).

These data come from paper PMC8384837, “Expanding the binding specificity for RNA recognition by a PUF domain”.
